Measurements taken from PubChem BioAssay.

Key:
[1] = system: Human papillomavirus type 1a protein E7 (residues 44-93); assay: HPV1a E7 fragment binders on microarrays, primary screen, biochemical, small-molecule microarray, residues 44-93, 635 nm fluorescence (AID 1108); conditions: small-molecule microarray binding, fluorescence 635 nm; higher = more signal;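 further: E7 fragment applied at 1 µg/mL in TBST for 1 h at 4 C; score combines spot fluorescence with its signal to noise ratio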
[2] = modulators of HCV replicon luciferase signal, primary screen, HCV replication inhibitor project, Huh7 cells, luciferase reporter (AID 1109); conditions: 48 h, higher = more signal;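 further: huh7 hepatoma cells harbouring a luciferase neomycin HCV replicon reporter; luciferase luminescence as measure of HCV replicon replication; test concentration not given here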
[3] = target: Left-right determination factor 2 (Homo sapiens) (UniProt O00292); assay: LEFTY2 binders on small-molecule microarrays, primary screen, biochemical, small-molecule microarray, 635 nm fluorescence scan (AID 1110); conditions: LEFTY2 binding, higher = more signal
[4] = target: Calmodulin-1 (Homo sapiens) (UniProt P0DP23); assay: CALM1 binders on microarrays, EGTA buffer, profiling panel, biochemical, small-molecule microarray, Cy5-labelled CALM1 (AID 1111); conditions: Cy5-CALM1 binding fluorescence, higher = more signal;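 further: labelled calmodulin applied in Tris saline Tween buffer holding calcium plus EGTA and DTT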
[5] = target: Calmodulin-1 (Homo sapiens) (UniProt P0DP23); assay: calcium-bound CALM1 binders on microarrays, profiling panel, artefact control for SMM control-protein annotation, biochemical, small-molecule microarray, Cy5-labelled CALM1, plus calcium (AID 1112); conditions: Cy5-CALM1 binding fluorescence, higher = more signal;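 further: score merges spot fluorescence with signal to noise from triplicate slides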
[6] = small-molecule microarray binders of probe aWnt5a, primary screen, biochemical, biotinylated probe, 635/667 nm fluorescence (AID 1113); conditions: higher = more signal;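 further: score merges 667 nm fluorescence intensity with signal-to-noise per printed feature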
[7] = small-molecule microarray binders of probe aShh, primary screen, biochemical, biotinylated probe, 635/667 nm fluorescence (AID 1114); conditions: higher = more signal;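 further: probe is biotin-labelled aShh protein from a stem cell growth factor screen; measures binding of labelled protein to compounds printed on the slide; score merges feature fluorescence at 667 nm with signal-to-noise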
[8] = small-molecule microarray binders of probe aNog, primary screen, biochemical, biotinylated probe, 635/667 nm fluorescence (AID 1115); conditions: higher = more signal;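 further: probe is biotinylated aNog protein used at 0.15 µg/mL for 1 h at 4 C; z-score combines 667 nm fluorescence of each spot with its signal to noise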
[9] = target: Torsin-1A-interacting protein 1 (Homo sapiens) (UniProt Q5JTV8); assay: LAP1 binders from COS7 cell lysate, primary screen, small-molecule microarray, 635/667 nm fluorescence (AID 1116); conditions: COS7-hLAP1 lysate binding, 635 nm fluorescence, higher = more signal
[10] = target: Alpha-bungarotoxin (Bungarus multicinctus) (UniProt P60615); assay: alpha-bungarotoxin binders on microarray, profiling panel, artefact control for SMM control protein annotation, biochemical, small-molecule microarray, Alexa647 label, 635/667 nm fluorescence (AID 1117); conditions: alpha-BTX-A647 binding fluorescence, higher = more signal
Alpha-bungarotoxin (Bungarus multicinctus), sequence (P60615 whole entry, looked up): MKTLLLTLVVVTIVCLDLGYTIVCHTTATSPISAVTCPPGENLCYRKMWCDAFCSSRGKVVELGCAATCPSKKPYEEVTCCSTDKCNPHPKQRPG

Torsin-1A-interacting protein 1 (Homo sapiens), sequence (Q5JTV8 whole entry, looked up): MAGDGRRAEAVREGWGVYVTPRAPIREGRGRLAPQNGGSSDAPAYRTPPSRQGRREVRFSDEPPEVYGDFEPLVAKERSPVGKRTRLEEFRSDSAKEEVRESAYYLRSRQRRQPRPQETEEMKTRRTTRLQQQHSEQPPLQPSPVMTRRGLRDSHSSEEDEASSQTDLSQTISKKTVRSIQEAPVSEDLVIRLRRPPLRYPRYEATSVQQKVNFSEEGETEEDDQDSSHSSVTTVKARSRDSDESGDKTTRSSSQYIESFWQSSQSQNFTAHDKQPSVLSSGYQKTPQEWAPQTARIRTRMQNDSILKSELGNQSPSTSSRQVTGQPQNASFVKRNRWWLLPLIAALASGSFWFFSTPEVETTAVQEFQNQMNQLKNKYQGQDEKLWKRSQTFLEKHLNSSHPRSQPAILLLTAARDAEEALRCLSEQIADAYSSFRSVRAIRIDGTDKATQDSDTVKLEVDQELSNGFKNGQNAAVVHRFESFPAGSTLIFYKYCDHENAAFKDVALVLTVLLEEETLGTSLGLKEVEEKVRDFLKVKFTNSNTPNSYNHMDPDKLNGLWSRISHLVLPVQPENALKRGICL
Left-right determination factor 2 (Homo sapiens), sequence (O00292 whole entry, looked up): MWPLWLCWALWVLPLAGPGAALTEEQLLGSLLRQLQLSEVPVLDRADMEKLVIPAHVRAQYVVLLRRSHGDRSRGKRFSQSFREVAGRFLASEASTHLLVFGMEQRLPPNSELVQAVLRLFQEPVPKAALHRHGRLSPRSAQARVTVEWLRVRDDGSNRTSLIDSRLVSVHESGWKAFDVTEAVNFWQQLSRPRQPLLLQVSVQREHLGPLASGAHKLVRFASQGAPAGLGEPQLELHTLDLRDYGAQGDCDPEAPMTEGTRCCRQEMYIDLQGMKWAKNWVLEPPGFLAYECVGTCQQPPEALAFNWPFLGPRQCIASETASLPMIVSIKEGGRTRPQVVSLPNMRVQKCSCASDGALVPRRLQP

| Structure (SMILES) | composite z-score [1] | z-score [2] | composite z-score [3] | composite z-score [4] | composite z-score [5] | composite z-score [6] | composite z-score [7] | composite z-score [8] | composite z-score [9] | composite z-score [10] |
| --- | --- | --- | --- | --- | --- | --- | --- | --- | --- | --- |
| O=C1[C@H]2[C@H]3[C@H](O)[C@H](O)CC(=NOCc4ccccc4)[C@H]3CC[C@H]2C(=O)N1c1cccc(Oc2ccccc2)c1 | 0.934 | 0.162 | 0.389 | 0.364 | -0.177 | 0.0145 | -0.16 | -0.305 | 0.683 | 0.684 |
| COc1cccc([C@H]2Oc3ccc(OC)cc3C(=NOC(C)CN3CCCc4nc(C)c(C)cc43)[C@@H]2O)c1 (stereo not given in full) | -0.508 | -1.12 | 0.37 | -0.789 | -0.582 | -0.0286 | 0.151 | -0.135 | 0.74 | -0.618 |
| CC(C)C[C@@H]1NC(=O)[C@H]2C[C@@H](C(=O)NCCCCCCN(C)C)[C@@H](c3cccc(OCCO)c3)N2C1=O | 1.24 | 0.35 | 1.38 | -2.44 | -1.26 | -0.0792 | 0.108 | -0.216 | 2.04 | 1.61 |
| CCCNC(=O)OC[C@H]1O[C@H](CCON=C2[C@H]3CCn4c(=O)n(-c5ccccc5)c(=O)n4[C@H]3[C@H](O)[C@@H]3O[C@H]23)C=C[C@@H]1Oc1ccc(OC)cc1 | 0.252 | -4.4 | 0.292 | -1.01 | -0.661 | -0.0944 | 0.0062 | -0.124 | -0.0551 | 0.134 |
| COCCNC(=O)OCC1CCCC2(CC(OC(=O)NCCc3ccc(F)cc3)CC(CCC(=O)N[C@@H](C)C(=O)OC)O2)O1 (stereo not given in full) | 1.37 | -0.376 | 1.02 | -0.104 | -0.685 | -0.0643 | -0.0035 | -0.0827 | 0.0096 | 0.429 |
| C=C(/C(=C/C[C@@H](OC(=O)c1ccncc1)c1ccc(OCCO)cc1)c1cnc2ccccc2c1)C(C)C | 0.901 | -3.18 | 0.466 | 0.193 | -0.583 | -0.272 | -0.0234 | -0.302 | 2.75 | 1.26 |
| CC(C)[Si]1(C(C)C)O[C@@H](c2ccccc2)c2cc(C3CC3)nc(-c3ccccc3)c21 | 0.503 | -0.587 | -0.953 | -0.0471 | -0.239 | -0.126 | -0.221 | -0.368 | -0.509 | 0.181 |
| C[C@@H](c1ccccc1)N1C(=O)[C@H]2[C@H]3[C@H](O)C=CC(=O)[C@@H]3CC[C@H]2C1=O | -0.116 | -1.73 | 0.657 | 0.0321 | -0.442 | -0.192 | -0.34 | -0.374 | 0.203 | 0.0013 |
| CO[C@H]1COC(=O)CC=C[C@H](C)[C@@H](NS(=O)(=O)c2ccc(C)cc2)COC(=O)CC=C[C@@H]1C | 0.0839 | -1.72 | 0.694 | -0.46 | -0.521 | -0.0738 | -0.13 | 0.0613 | 0.37 | -0.153 |
| CC(C)OC(=O)C=C1C[C@@H](c2ccc(C#N)cc2)O[C@@H](c2ccc(C#N)cc2)O1 | 1.45 | -2.19 | 0.701 | 0.857 | 0.621 | 0.178 | 0.0875 | 0.229 | 1.22 | 1.09 |
| Cc1ccc(S(=O)(=O)N[C@@H]2COC(=O)[C@H](C)COC(=O)CC=C[C@H]2C)cc1 | -0.45 | 0.668 | 0.602 | -0.163 | -0.964 | -0.13 | -0.117 | -0.425 | 0.438 | 0.0762 |
| COc1ccc(O[C@@H]2[C@H](O)CO[C@H]2C=CC#Cc2ccccc2)cc1 | -0.289 | -0.0351 | 0.347 | -0.414 | -0.789 | -0.1 | -0.138 | -0.234 | 0.17 | -0.891 |
| CCOC(=O)C[C@H]1[C@H](OC(=O)c2cc3ccccc3oc2=O)[C@@H](NC(=O)c2ccc3ccccc3n2)c2cc(OCCCO)ccc2N1C(=O)c1ccccc1 | 0.15 | -1.4 | 0.473 | 0.218 | 0.179 | 0.0374 | -0.138 | 0.108 | 1.12 | 0.593 |
| CO[C@H]1COC(=O)[C@H](C)NC(=O)[C@@H](C)COC(=O)CC=C[C@@H]1C | -0.0574 | -0.504 | 0.348 | -0.239 | -0.514 | 0.0502 | 0.432 | 0.131 | 0.687 | 0.53 |
| CCCC[C@H]1OB(O)C[C@H]2C1=C(C)C[C@H]1C(=O)N(C)C(=O)[C@H]12 | 0.736 | -0.686 | 0.654 | -0.0405 | 0.06 | -0.0462 | -0.243 | 0.322 | -0.368 | 0.27 |
| C=CC[C@@H]1C=C[C@H](ON=Cc2ccc(C(=O)N3[C@H](c4ccc(C)cc4)[C@@H](C)CC[C@H]3C(=O)OC)cc2)[C@@H](CO)O1 | 0.792 | -1.52 | 0.432 | -0.36 | -0.621 | -0.148 | -0.16 | -0.0337 | 0.0268 | -0.255 |
| C#C[C@@H]1Oc2ccccc2S(=O)(=O)N2CCC[C@H]12 | -0.638 | 0.206 | 0.273 | -0.593 | -0.867 | 0.0391 | 0.0893 | 0.186 | 0.237 | -0.302 |
